Source: the supplement of paper PMC10515830
Counter-ions that a name gives are not always drawn.

Assays:
Conditions in all cases: 10 µM; exposure time 6 h
[1] = tested on: Danio rerio larvae (5 dpf); experiment: difference in excitability vs DMSO (percentage points); higher = more excitable than DMSO
Summary of the method: (§1)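 Wild-type zebrafish larvae at 5 dpf were kept in 96-well plates and exposed for 6 h to 100 µL egg water holding library compound at a final concentration of 10 µM. From 3 h into exposure, the plates were held at 28.5 ℃ and photographed every 6 s through a 3-h programme of moving lines and 100 ms, 400Hz tones. Each behaviour was scored by Z-LaP Tracker, a DeepLabCut model, and averaged over 48 larvae per compound. Every value gives the compound mean minus the vehicle control mean, in percentage points.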

[2] = tested on: Danio rerio larvae (5 dpf); experiment: difference in startle response vs DMSO (percentage points); higher = stronger startle than DMSO
Summary of the method: as §1

[3] = tested on: Danio rerio larvae (5 dpf); experiment: difference in activity during first hour vs DMSO (percentage points); higher = more activity than DMSO
Summary of the method: as §1

[4] = tested on: Danio rerio larvae (5 dpf); experiment: difference in habituation to acoustic stimuli vs DMSO (percentage points); higher = more habituation than DMSO
Summary of the method: as §1

[5] = tested on: Danio rerio larvae (5 dpf); experiment: difference in combined optomotor response to red, green and blue moving lines vs DMSO (percentage points); higher = stronger optomotor response than DMSO
Summary of the method: as §1

Oc1ncnc2[nH]ncc12 [Allopurinol]
difference in excitability [1]: 0.512
difference in startle response [2]: -2.34
difference in activity during first hour [3]: -0.131
difference in habituation to acoustic stimuli [4]: 0.54
difference [5]: 1.46

CNCC[C@@H](Oc1ccccc1C)c1ccccc1 [Atomoxetine (hydrochloride)]
difference in excitability [1]: 21.7
difference in startle response [2]: -9.34
difference in activity during first hour [3]: -21.4
difference in habituation to acoustic stimuli [4]: -3.36
difference [5]: -0.351

CO[C@@H]1[C@H](N(C)C(=O)c2ccccc2)C[C@H]2O[C@]1(C)n1c3ccccc3c3c4c(c5c6ccccc6n2c5c31)C(=O)NC4
difference in excitability [1]: -5.3
difference in startle response [2]: -4.96
difference in activity during first hour [3]: 4.11
difference in habituation to acoustic stimuli [4]: 8.1
difference [5]: 0.314

NNCCc1ccccc1 [Phenelzine (sulfate)]
difference in excitability [1]: -5.16
difference in startle response [2]: 2.45
difference in activity during first hour [3]: -14.5
difference in habituation to acoustic stimuli [4]: 5.81
difference [5]: 2.16

CC/C=C\C/C=C\C/C=C\C/C=C\C/C=C\CCCC(=O)OCC [Eicosapentaenoic Acid ethyl ester]
difference in excitability [1]: 11.7
difference in startle response [2]: 2.48
difference in activity during first hour [3]: -7.19
difference in habituation to acoustic stimuli [4]: 3.98
difference [5]: 7.27

CCCCCCCC(=O)N[C@H](CN1CCCC1)[C@H](O)c1ccc2c(c1)OCCO2 [Eliglustat (hemitartrate)]
difference in excitability [1]: 10.1
difference in startle response [2]: -3.5
difference in activity during first hour [3]: 7.49
difference in habituation to acoustic stimuli [4]: 7.96
difference [5]: 7.51

CCCCCC(=O)O[C@]1(C(C)=O)CC[C@H]2[C@@H]3CCC4=CC(=O)CC[C@]4(C)[C@H]3CC[C@@]21C [Hydroxyprogesterone Caproate]
difference in excitability [1]: 5.64
difference in startle response [2]: -9.54
difference in activity during first hour [3]: -13.7
difference in habituation to acoustic stimuli [4]: -9.28
difference [5]: -15.8

COc1cc(C(=O)NCc2ccc(OCCN(C)C)cc2)cc(OC)c1OC [Trimethobenzamide (hydrochloride)]
difference in excitability [1]: -3.22
difference in startle response [2]: 1.06
difference in activity during first hour [3]: -0.789
difference in habituation to acoustic stimuli [4]: 2.91
difference [5]: -5.61

O=c1ccn([C@@H]2O[C@H](CO)[C@@H](O)[C@H]2O)c(=O)[nH]1 [Uridine]
difference in excitability [1]: -2.47
difference in startle response [2]: -2.07
difference in activity during first hour [3]: 11.4
difference in habituation to acoustic stimuli [4]: -2.41
difference [5]: 1.41

CCC(=O)OCC(=O)[C@@]1(OC(=O)CC)[C@H](C)C[C@H]2[C@H]3[C@H]([C@@H](O)C[C@@]21C)[C@@]1(C)C=CC(=O)C=C1C[C@H]3Cl [Alclometasone Dipropionate]
difference in excitability [1]: 3.59
difference in startle response [2]: 5.9
difference in activity during first hour [3]: -1.03
difference in habituation to acoustic stimuli [4]: -0.676
difference [5]: 5.42

CCS(=O)(=O)N1CC(CC#N)(n2cc(-c3ncnc4[nH]ccc34)cn2)C1 [Baricitinib]
difference in excitability [1]: 7.57
difference in startle response [2]: -3.92
difference in activity during first hour [3]: 10.9
difference in habituation to acoustic stimuli [4]: -5.36
difference [5]: 5.99

CNNCc1ccc(C(=O)NC(C)C)cc1 [Procarbazine (hydrochloride)]
difference in excitability [1]: 0.724
difference in startle response [2]: -0.558
difference in activity during first hour [3]: 6.39
difference in habituation to acoustic stimuli [4]: -5.35
difference [5]: 4.87

Nc1nc2ccc(OC(F)(F)F)cc2s1 [Riluzole (hydrochloride)]
difference in excitability [1]: 12.7
difference in startle response [2]: -2.33
difference in activity during first hour [3]: 7.76
difference in habituation to acoustic stimuli [4]: 3.2
difference [5]: 11.9

Clc1ccc2nsnc2c1NC1=NCCN1 [Tizanidine (hydrochloride)]
difference in excitability [1]: 1.85
difference in startle response [2]: 4.3
difference in activity during first hour [3]: -8.71
difference in habituation to acoustic stimuli [4]: 1.04
difference [5]: -0.822

NS(=O)(=O)c1cc(C2(O)NC(=O)c3ccccc32)ccc1Cl (stereo not given) [Chlorthalidone]
difference in excitability [1]: -10
difference in startle response [2]: 0.0654
difference in activity during first hour [3]: 5.83
difference in habituation to acoustic stimuli [4]: 3.4
difference [5]: -3.83

Cc1ccc(C(=O)c2ccc(CC(=O)O)n2C)cc1 [Tolmetin (sodium salt hydrate)]
difference in excitability [1]: -2.25
difference in startle response [2]: 2.51
difference in activity during first hour [3]: 13.8
difference in habituation to acoustic stimuli [4]: 1.94
difference [5]: 7.94

N#Cc1ccc(Oc2ccc3c(c2)COB3O)cc1
difference in excitability [1]: -2.19
difference in startle response [2]: -0.784
difference in activity during first hour [3]: -16.9
difference in habituation to acoustic stimuli [4]: -15.1
difference [5]: -18.2

CCCCc1nc(Cl)c(CO)n1Cc1ccc(-c2ccccc2-c2nnn[nH]2)cc1 [Losartan (potassium salt)]
difference in excitability [1]: 3.08
difference in startle response [2]: 0.6
difference in activity during first hour [3]: 6.85
difference in habituation to acoustic stimuli [4]: -4.35
difference [5]: -1.12

Nc1nc(=O)c2c([nH]1)NC[C@H](CNc1ccc(C(=O)N[C@@H](CCC(=O)O)C(=O)O)cc1)N2C=O [L-Folinic Acid (calcium salt)]
difference in excitability [1]: -3.02
difference in startle response [2]: -0.777
difference in activity during first hour [3]: -9.87
difference in habituation to acoustic stimuli [4]: -0.456
difference [5]: -0.774

CC#C[C@]1(O)CC[C@H]2[C@@H]3CCC4=CC(=O)CCC4=C3[C@@H](c3ccc(N(C)C)cc3)C[C@@]21C [Mifepristone]
difference in excitability [1]: 10.2
difference in startle response [2]: -2.97
difference in activity during first hour [3]: -9.36
difference in habituation to acoustic stimuli [4]: 0.759
difference [5]: 4.72

CN[C@H](CC(C)C)C(=O)N[C@H]1C(=O)N[C@@H](CC(N)=O)C(=O)N[C@H]2C(=O)N[C@H]3C(=O)N[C@H](C(=O)N[C@H](C(=O)O)c4cc(O)cc(O)c4-c4cc3ccc4O)[C@H](O)c3ccc(c(Cl)c3)Oc3cc2cc(c3O[C@@H]2O[C@H](CO)[C@@H](O)[C@H](O)[C@H]2O[C@H]2C[C@](C)(N)[C@H](O)[C@H](C)O2)Oc2ccc(cc2Cl)[C@H]1O [Vancomycin (hydrochloride)]
difference in excitability [1]: -0.532
difference in startle response [2]: -0.846
difference in activity during first hour [3]: 1.02
difference in habituation to acoustic stimuli [4]: -1.36
difference [5]: 9.98

CC[C@@H]1C(=O)OC[C@@H]1Cc1cncn1C [(+)-Pilocarpine (hydrochloride)]
difference in excitability [1]: 9.24
difference in startle response [2]: -3.79
difference in activity during first hour [3]: -22.2
difference in habituation to acoustic stimuli [4]: 5.07
difference [5]: -5.32

O=C1Cc2cc(CCN3CCN(c4nsc5ccccc45)CC3)c(Cl)cc2N1 [Ziprasidone (hydrochloride hydrate)]
difference in excitability [1]: 26.8
difference in startle response [2]: 5.81
difference in activity during first hour [3]: 11.2
difference in habituation to acoustic stimuli [4]: -6.75
difference [5]: 5.5

O=C(O)CCCCCCCC(=O)O [Azelaic Acid]
difference in excitability [1]: 1.68
difference in startle response [2]: 4.07
difference in activity during first hour [3]: -2.89
difference in habituation to acoustic stimuli [4]: 4.6
difference [5]: 6.08
